Test results as given in ChEMBL document CHEMBL2218924, “A broad activity screen in support of a chemogenomic map for kinase signalling research and drug discovery” (Biochem J, 2013).

Molecular target: Tyrosine-protein kinase ABL1 (Homo sapiens) (UniProt P00519)
Conditions: at 10 µM

Tyrosine-protein kinase ABL1 (Homo sapiens), sequence (P00519 whole entry): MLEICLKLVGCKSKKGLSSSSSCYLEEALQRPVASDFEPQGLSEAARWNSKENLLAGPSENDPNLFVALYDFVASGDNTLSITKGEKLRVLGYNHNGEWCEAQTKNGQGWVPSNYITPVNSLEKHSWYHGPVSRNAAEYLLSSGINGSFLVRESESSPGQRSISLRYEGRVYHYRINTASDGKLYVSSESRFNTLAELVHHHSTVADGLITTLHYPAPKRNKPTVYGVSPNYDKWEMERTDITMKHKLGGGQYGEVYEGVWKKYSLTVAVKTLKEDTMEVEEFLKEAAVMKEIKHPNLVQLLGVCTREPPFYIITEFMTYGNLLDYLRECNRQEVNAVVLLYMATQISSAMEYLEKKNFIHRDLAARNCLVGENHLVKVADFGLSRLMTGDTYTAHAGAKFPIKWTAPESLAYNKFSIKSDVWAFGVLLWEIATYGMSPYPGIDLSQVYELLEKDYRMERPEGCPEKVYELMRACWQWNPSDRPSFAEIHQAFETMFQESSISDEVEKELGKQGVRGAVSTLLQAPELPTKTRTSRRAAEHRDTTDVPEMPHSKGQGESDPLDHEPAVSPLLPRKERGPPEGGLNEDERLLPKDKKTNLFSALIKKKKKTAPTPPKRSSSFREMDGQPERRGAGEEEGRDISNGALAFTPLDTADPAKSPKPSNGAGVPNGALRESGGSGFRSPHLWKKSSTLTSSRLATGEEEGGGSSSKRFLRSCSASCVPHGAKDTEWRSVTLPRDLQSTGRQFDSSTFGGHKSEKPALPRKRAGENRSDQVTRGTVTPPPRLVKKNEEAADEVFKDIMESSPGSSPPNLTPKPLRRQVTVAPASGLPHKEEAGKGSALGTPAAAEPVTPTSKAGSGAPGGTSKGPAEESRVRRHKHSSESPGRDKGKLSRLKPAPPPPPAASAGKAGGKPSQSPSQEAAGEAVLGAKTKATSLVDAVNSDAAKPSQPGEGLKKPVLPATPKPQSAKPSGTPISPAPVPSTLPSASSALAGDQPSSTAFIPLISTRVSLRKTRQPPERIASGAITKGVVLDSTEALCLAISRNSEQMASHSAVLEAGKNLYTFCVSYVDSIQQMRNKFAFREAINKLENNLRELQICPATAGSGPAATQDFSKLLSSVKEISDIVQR

Row | SMILES | residual activity [%]
1 | COc1ccc(CNc2nc(N(CCO)CCO)nc3c2ncn3C(C)C)cc1 | 73
2 | O=C1NC(=O)c2c1c1c3ccccc3[nH]c1c1[nH]c3cc(Br)ccc3c21 | 82
3 | O=C1Nc2cc(Br)ccc2/C1=C1/Nc2ccccc2/C1=N\O | 6
4 | Cc1cccc(-c2[nH]c(C(C)(C)C)nc2-c2ccc3c(c2)OCO3)n1 | 102
5 | COc1cc2ncnc(Nc3ccc(NC(=O)c4ccccc4)cc3)c2cc1OC | 81
6 | Nc1nc(Nc2ccc(S(N)(=O)=O)cc2)nn1C(=S)Nc1c(F)cccc1F | -5
7 | NC(=O)c1ccc2[nH]c(-c3ccc(Oc4ccc(Cl)cc4)cc3)nc2c1 | 130
8 | c1ccc(-c2n[nH]c3c2oc2ccccc23)cc1 | 77
9 | Oc1c2ccccc2c2c3c(cccc13)N=N2 | 56
10 | Cc1nc2cc3nc(-c4cccs4)cnc3cc2n1C | 52
11 | N#CC(C#N)=C(N)/C(C#N)=C/c1ccc(O)cc1 | 78
12 | Oc1ccc(-c2nc(-c3ccc(F)cc3)c(-c3ccncc3)[nH]2)cc1 | 95
13 | Oc1ccc(Nc2nc(-c3ccc(Cl)cc3)cs2)cc1 | 75
14 | CCN(CC)C(=O)c1ccc(Nc2nc(OCC3CCCCC3)c3nc[nH]c3n2)cc1 | 6
15 | O=C(Nc1cccc(Nc2cc(Nc3cccc(C(F)(F)F)c3)ncn2)c1)C1CC1 | 104
16 | C[C@@H](N)[C@H]1CC[C@H](C(=O)Nc2ccncc2)CC1 | 101
17 | CCC(=O)Nc1ccc2ncnc(Nc3cccc(Br)c3)c2c1 | 89
18 | Nc1cccc(-c2cc3c(Oc4cccc(O)c4)ncnc3[nH]2)c1 | -5
19 | COc1ccc(C(=O)Nc2sc3c(c2C(N)=O)CCCC3)cc1OC | 86
20 | O=C(Nc1cccc(Nc2nccc(Nc3cccc(C(F)(F)F)c3)n2)c1)C1CC1 | 76
21 | COc1cc2ncc(-c3ccccc3)nc2cc1OC | 83
22 | O=C1NC(=O)/C(=C\c2ccc3nccnc3c2)S1 | 81
23 | O=C1NC(=O)/C(=C/c2ccc3c(c2)OC(F)(F)O3)S1 | 79
24 | Nc1ccc2ncnc(NCCc3ccc(Oc4ccccc4)cc3)c2c1 | 101
25 | Cc1ccc(NC2=CC(=O)c3sc(C)nc3C2=O)cc1 | 82
26 | COc1ccc(OC)c2c(=S)c3ccccc3[nH]c12 | 89
27 | O=C1Nc2ccc(Br)cc2/C1=C\c1cc2c([nH]1)CCCC2 | 75
28 | N#CCCc1ccc2c(c1)-c1[nH]c3ccc([N+](=O)[O-])cc3c1CC(=O)N2 | 13
29 | c1ccc(-c2n[nH]cc2-c2ccnc3ccccc23)nc1 | 14
